# Data published in PubChem BioAssay (NCI).
# This is part of a sample that, as a whole, favours compounds with a hit. Of some 83,000 tested, about 20% had one in any assay.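 For each line, cells grew in 96-well plates with the test compound present at a single concentration for 48 hours.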 Values without a mark were called inactive. Activity calls are given as the source filed them.
# Test system: SK-MEL-2 melanoma
# Assay: NCI-60 one-dose screen, 48 h (100 = growth as untreated, 0 = no growth, -100 = all killed)
# Settings: 10 µM
# Experimental: Growth inhibition of the SK-MEL-2 human tumor cell line is measured as a screen for anti-cancer activity. Cells are grown in 96 well plates and exposed to the test compound for 48 hours. Compounds are tested at a single concentration, which is 10^-5 M for most compounds. The reported endpoint is percent growth (GI% or GIPRCNT), where numbers from 0 - 100% represent growth inhibition, and numbers from -100% - 0 represent cell death. For example, a value of 40 represents 60% growth inhibition. A value of 0 means no net growth occurred over the course of the experiment. A value of -40 indicates 40% of cells at the beginning of the experiment died by the end of the experiment. A value of -100 means all cells are dead at the end of the experiment.
# NCI-60 Human Tumor Cell Lines Screen was performed using the standard one-dose NCI protocol, which is described in more detail at https://dtp.cancer.gov/discovery_development/nci-60/default.htm.
# Compounds with GIPRCNT values below 10 were considered active. Activity score was based on GIPRCNT using the following formula: […]
# Score is 0 for GIPRCNT values of 100 or above, 50 for GIPRCNT values of 0, and 100 for GIPRCNT values of -100.
row,Compound,growth
1,CCc1nc(N)nc(N)c1-c1ccc(Cl)cc1,105%
2,OCC(O)C(O)C(O)C(O)/C=N/O (stereo not given),107%
3,CC(C)=CC(=O)OC(=O)C=C(C)C,108%
4,C=CCOC(=O)C(=O)OCC=C,97.1%
5,CCN(CC)C(=O)/C=C(/C)c1ccccc1,113%
6,CCn1c(=O)n(C)c2c(=O)n(C)c(=O)n(C)c21,104%
7,O/N=C/c1ccc(O)cc1O,92.9%
8,Cc1ccc(C(=O)N/N=C/c2ccc3c(c2)OCO3)cc1,90.4%
9,CCCCCCCCCCC1CO1 (stereo not given),118%
10,Cc1cc(=O)cc(C)n1-c1ccccc1,104%
11,Cc1cc(C)cc(NCCC#N)c1,98.3%
12,CCCCNC1(C#N)CCN(Cc2ccccc2)CC1,102%
13,O=[N+]([O-])c1ccc(N=Nc2ccc(O)c3ccccc23)cc1,43.2%
14,O=C(/C=C\c1ccc(O)cc1)c1ccccc1,114%
15,CC1=NN(c2ccccc2)C(=O)/C1=C\N1CC(=O)NC1=S,108%
16,Oc1ccccc1-c1nnco1,96.4%
17,O=C(O)CCC(NC(=O)OCc1ccccc1)C(=O)O (stereo not given),105%
18,Cc1ccc(C)n1-c1ccsc1C(=O)NNC(=O)C(Cl)Cl,106%
19,COc1cc(CN)ccc1O,-8.32% (active)
20,COC(=O)c1ccc(NC(=O)CCl)cc1,66%

row,Compound,growth
1,CC1CCC(C(=O)O)N1 (stereo not given),91.5%
2,Cc1cc(C)c(N)c(S(=O)(=O)O)c1,93.6%
3,c1ncc2[nH]cnc2n1,84.6%
4,Cc1nc2ccccc2c(C(=O)O)c1O,313%
5,Cc1cc(C)c(CC(=O)O)c(C)c1,100%
6,Nc1ccc(N)c([N+](=O)[O-])c1,115%
7,COC(=O)/C=C\C(=O)OC,114%
8,CCCNc1ccc(C2=NCCCN2)cc1,102%
9,Cc1ccc(C(=O)NC2c3ccccc3Oc3ccccc32)cc1,66.4%
10,O=C(NCc1ccco1)Nc1c(Cl)cc(Cl)cc1Cl,75.5%
11,CSC[C@H](NC(=O)COc1cccc2cnccc12)C(=O)NC(Cc1ccccc1)C(O)C(=O)N1CSC[C@H]1C(=O)NC(C)(C)C (stereo not given in full),113%
12,COc1cc(OC)c2ccc(=O)oc2c1,104%
13,C=CC(O)CCC (stereo not given),122%
14,Cc1ccc(CCCC(=O)O)c(C)c1,91.1%
15,C/C(=N\O)C1(O)CCCCC1,82.9%
16,CCN=c1cc2sc3cc(NCC)c(C)cc3nc-2cc1C,26.5%
17,CC(C)COC(=O)COC(=O)OCCOCCOC(=O)OCC(=O)OCC(C)C,94.2%
18,Oc1ccccc1O,90.1%
19,CCOC(=O)C(C#N)Cc1ccccc1 (stereo not given),114%
20,O=c1cc(-c2ccccc2)[nH]c(=S)[nH]1,98.8%
